In PubChem BioAssay AID777 (Sanford-Burnham Center for Chemical Genomics, 2007):
Screen size: about 96,000 compounds; about 19,000 (20%) were called active. The list is a sample of the results. A number with no mark means an inactive call.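 Rule for the calls: active = blocking of liver enzyme CYP2C9 beyond about 50% at 5 µM (limit read from the data); inactive = the rest.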

Biological target: Cytochrome P450 2C9 (Homo sapiens) (UniProt P11712)
Assay: blockers of cytochrome P450 2C9 activity – biochemical, luminescence, ADME assay, primary screen (AID 777)
Conditions: CYP2C9 Supersomes, luciferin-H conversion, at 5 µM, active compounds read high

Chain of Cytochrome P450 2C9 (Homo sapiens) (P11712 whole entry, looked up): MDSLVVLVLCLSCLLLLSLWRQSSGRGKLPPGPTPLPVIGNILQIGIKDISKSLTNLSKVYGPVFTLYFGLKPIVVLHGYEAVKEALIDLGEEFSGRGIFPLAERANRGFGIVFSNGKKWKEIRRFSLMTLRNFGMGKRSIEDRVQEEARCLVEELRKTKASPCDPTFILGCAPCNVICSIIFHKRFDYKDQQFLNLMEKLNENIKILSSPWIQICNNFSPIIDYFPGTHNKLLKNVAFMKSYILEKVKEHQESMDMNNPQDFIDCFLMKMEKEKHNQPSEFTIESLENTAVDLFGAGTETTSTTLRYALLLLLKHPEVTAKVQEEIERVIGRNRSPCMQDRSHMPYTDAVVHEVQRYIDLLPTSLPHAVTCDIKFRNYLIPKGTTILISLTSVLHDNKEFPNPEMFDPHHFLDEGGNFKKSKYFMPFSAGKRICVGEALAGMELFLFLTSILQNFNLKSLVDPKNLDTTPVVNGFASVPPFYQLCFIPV

Structure (SMILES) | inhibition
Cc1ccc(-c2nnn(CC(=O)N(CCO)C(C(=O)NC(C)(C)C)c3ccncc3)n2)cc1 (stereo not given) | 76.1% (active)
O=C(Nc1ccc(Cl)cc1)c1ccsn1 | -4.3%
Cc1noc(COc2ccccc2OCC(O)CNC(C)(C)C)n1 (stereo not given) | 26.1%
C=CCNC(=O)CCCOc1cccc(C)c1 | -3.3%
NC(=O)c1ccccc1NC(=O)c1ccccc1F | -7.7%
Cn1cc(S(=O)(=O)N2CCC(Cc3ccccc3)CC2)c(=O)n(C)c1=O | 23.7%
C(=N/N1CCN(c2ccccc2)CC1)/c1cccs1 | 40.3%
CCOc1ccc2c(c1)cc(CN(C(=O)CC)C1CCCCC1)c1nnnn12 | 35.6%
Cc1cc(NC(=O)Cn2nc(C(F)(F)F)c3c2CCCC3)no1 | 14.9%
O=C(NCCc1ccc2c(c1)OCCO2)c1cc2ccccc2o1 | 35.2%
CN1/C(=c2/s/c(=C3/C(=O)N(c4ccccc4)NC3=Nc3ccccc3)n(C)c2=O)C(C)(C)c2ccccc21 | 19%
Cc1nn(CC(=O)Nc2ccc3c(c2)nc(CN2CCCCC2)n3C)c(=O)c2ccccc12 | 16.1%
CCOc1nc(NCCN2CCOCC2)nc(Nc2ccc(C)cc2)n1 | 13%
Cc1ccc(C2CC(=O)NC(SCC(=O)OCc3ccccc3)=C2C#N)o1 (stereo not given) | 97% (active)
Nc1nonc1-c1nc2ccccc2n1CCC(=O)O | 13.6%
Cc1cccc(NC(=O)COc2ccc(Br)cc2C)n1 | -11%
O=c1c2ccccc2oc2nc3n(c(=O)c12)CCCS3 | -21.3%
c1ccc(-c2oc3ncnc(N4CCOCC4)c3c2-c2ccccc2)cc1 | 18.1%
N#CCCN1CCN(S(=O)(=O)c2ccc(S(=O)(=O)NC3CCCCC3)cc2)CC1 | 58% (active)
COC(=O)C1C(=O)CC(C)(O)C(C(=O)OC)C1c1ccc2c(c1)OCO2 (stereo not given) | 5.1%
Cc1ccc(NC(=O)CCNS(=O)(=O)c2ccc3c(c2)oc(=O)n3C)cc1C | -21.7%
Cc1cccc(C(=O)Nc2ccc(CC(=O)O)cc2)c1 | -10.9%
Cc1csc(NC(=O)C2CCCN2C(=O)OCC(C)C)n1 (stereo not given) | 21.7%
Cc1ccc(C)c(NC(=O)C2Cc3ccccc3CN2C(=O)OCc2ccccc2)c1 (stereo not given) | 65% (active)
O=C1N=C(N2CCCC2)S/C1=C\c1cccc(Br)c1 | -42.1%

Structure (SMILES) | inhibition
COC(=O)CNC(=O)c1ccccc1F | -2.7%
Cc1ccc2cc(CCNC(=O)c3ccc4c(c3)OCO4)c(=O)[nH]c2c1 | 31.9%
c1ccc2[nH]c(NCCN3CCOCC3)nc2c1 | -29.7%
CS(=O)(=O)N1CCCC(C(=O)N2CCOCC2)C1 (stereo not given) | -11.8%
O=C(Nc1ccccc1)c1ccc2nsnc2c1 | 7.6%
Cc1cccc2c(=O)n3c(nc12)CCCCC3 | 21%
COc1ccccc1N1CCN(C(=O)c2c(-c3c(Cl)cccc3Cl)noc2C)CC1 | 88% (active)
O=C(O)C1CC=CCC1C(=O)NCCc1ccccc1 (stereo not given) | -21.1%
CCOC(=O)N1CCN(CC(=O)Nc2cc(C)nn2-c2nc3ccccc3s2)CC1 | 25.8%
COCCNC(=O)Cn1cc2c(n1)CCCCC2 | 1.8%
CCC(C)c1ccc(O)c(/C=N/O)c1 (stereo not given) | 13.7%
COc1cc2c(cc1NC(=O)CN1CCN(S(=O)(=O)c3ccc(F)cc3)CC1)oc1ccccc12 | 78.7% (active)
COc1ncnc2c1N=C1CC(C)(C)CC(N)=C1S2 | 1.2%
CC1CCCCC1NC(=O)C1CCCN1S(=O)(=O)c1cccc2nsnc12 (stereo not given) | 21.2%
O=C(c1ccco1)N1CCN(C(=O)c2ccc(COc3ccc(F)cc3)o2)CC1 | 33.7%
CCC(=O)NNc1cc(=O)c2c(=O)n(C)c(=O)n(C)c2[nH]1 | 4%
CCOc1ccccc1Oc1cn[nH]c1-c1ccc(OC)cc1O | 98.2% (active)
COc1ccc(OC)c2c1sc(=NC(=O)CN1C(=O)CCC1=O)n2C | 2.3%
CCOC(=O)N1CCN(C(=O)CSc2nnc(-c3c[nH]c4ccccc34)n2CCOC)CC1 | 14.7%
COC(=O)c1ccc(NC(=O)C(C)N2C(=O)c3ccccc3C2=O)cc1 (stereo not given) | 26.7%
CN1C(=O)c2ccccc2C(C(=O)NCCCN2CCCC2)C1c1c[nH]c2ccccc12 (stereo not given) | 4.5%
O=C(Nc1ccc(Cl)cc1)OCc1cc(-c2ccccc2)on1 | 64.4% (active)
Cc1noc(NS(=O)(=O)c2ccc(N/C=C/C(=O)c3ccccc3)cc2)c1C | 93.9% (active)
Cn1nc(C(F)(F)F)c2cc(NC(=O)OCC(C)(C)C)sc21 | -4.4%
O=C(c1ccc2c(c1)OCO2)N1CCN(C(=O)c2ccco2)CC1 | 15.8%

Structure (SMILES) | inhibition
Cc1ccccc1-c1nnc(SCC(=O)NCc2ccc3c(c2)OCO3)n1C | 88.6% (active)
COc1ccc(N2CCN(CCNC(=O)c3nnc(Cc4c(F)cccc4Cl)o3)CC2)cc1 | 66.3% (active)
CCCc1nc(SCC(=O)Nc2ccccc2OC)c2c(=O)n(C)c(=O)n(C)c2n1 | 70.3% (active)
O=C1CC(C(F)(F)C(F)(F)C(F)(F)C(F)(F)F)=Nc2ccccc2N1 | 9%
CCCSc1nc2c(c(=O)[nH]c(=O)n2C)n1CCc1ccccc1 | 14.6%
Cn1c(=O)c2c(ncn2CC(COCc2ccccc2Cl)OCc2ccccc2Cl)n(C)c1=O (stereo not given) | 21.3%
Cc1ccc2nc(S(=O)(=O)O)[nH]c2c1 | -11.8%
COC(=O)CCNc1ccc2c(c1)OCCO2 | -2.2%
Cn1c(=O)cc(SCC(=O)N2CCN(C(=O)c3ccco3)CC2)c2ccccc21 | -14%
CCCCOc1ccc(C(=O)NCc2ccco2)cc1 | 15.5%
CCc1ccccc1NC(=O)CSc1nnc([C@@H](NC(=O)OC(C)(C)C)C(C)C)o1 | 20.3%
CCC(C)Sc1nnc(-c2c[nH]c3ccccc23)n1CCOC (stereo not given) | -4.5%
Cc1ccccc1CN1CCN(C(=O)c2cccc(F)c2)CC1 | 85.6% (active)
O=C(O)c1ccc(F)c(S(=O)(=O)Nc2ccccc2)c1 | 17%
CC1(C)Cc2cccc(OCC(=O)Nc3nccs3)c2O1 | 31%
CC1(C)CC(=O)C(C=NCc2cccnc2)=C(O)C1 | -14.4%
CCOc1cc(C)c(Cl)cc1S(=O)(=O)n1nnc2ccccc21 | 39.1%
CN(CCC#N)c1ncnc2scc(-c3ccccc3)c12 | 19.4%
COc1ccccc1CSc1nc2ccccc2[nH]1 | 43.6%
Cn1c(C(=O)OC(C(=O)NC2CCCCC2)c2ccccn2)cc2sccc21 (stereo not given) | -7.2%
CCC(C(=O)NC1CCCC1)N(C(=O)c1snc(C(N)=O)c1N)c1ccc2c(c1)OCCO2 (stereo not given) | 14.7%
O=C(CCc1ccc(S(=O)(=O)N2CCOCC2)cc1)Nc1ccc2ccccc2c1 | 55.3% (active)
COc1cccc(/C=N/NC(=O)c2cccc([N+](=O)[O-])c2)c1OS(=O)(=O)c1ccc(C)cc1 | 1.8%
Cc1noc(C)c1C(=O)Nc1ccccn1 | 3.8%
O=C1CCCC2=C1C(c1ccccc1)n1c(s/c(=C/c3cccc(F)c3)c1=O)=N2 (stereo not given) | 49.7%

Structure (SMILES) | inhibition
COCCn1c(CN(Cc2ccccc2)Cc2ccccc2)nc2c1c(=O)n(C)c(=O)n2C | 96.4% (active)
COc1ccc(-c2cc(C(F)(F)F)n3nc(C(=O)N4CCOCC4)c(Cl)c3n2)cc1 | 0.7%
O=C(c1cccc2ccccc12)N1CCN(c2ccccc2F)CC1 | -14.7%
CCN(CC)C(=O)CCC(=O)Nc1ccc(C(=O)OC)cc1 | 8.6%
C=C(C)Cn1c(N2CCCC2)nc2c1c(=O)[nH]c(=O)n2C | -5%
O=C(c1cc2c(s1)CCC2)N1CCN(c2ccccc2)CC1 | 54.4% (active)
CCCCOc1ccc(-c2nnc(-c3ccco3)o2)cc1 | 19.4%
CCOC(=O)c1sc(/N=C/Nc2nc(C)c(C(=O)OCC)s2)nc1C | 29.2%
CCN(CC)C(=O)CSc1nnc(CNc2ccc(F)cc2)n1Cc1ccco1 | -8.3%
CC1=CC(C)(C)N(C(=O)CSc2nnc(-c3ccccc3)o2)c2ccc(C)cc21 | 11.9%
O=C(CCCC(=O)N(CC(=O)NC1CCCC1)Cc1ccccc1Cl)Nc1ccccn1 | 77.3% (active)
Cc1cc(C)c2nc(N3CCCC3)c(C#N)cc2c1 | 9.6%
Cc1cccc(NC(=O)C2CCCN2S(=O)(=O)c2ccc(F)cc2)c1C (stereo not given) | -147%
O=C(CNS(=O)(=O)c1ccc(Br)s1)NCc1ccc2c(c1)OCO2 | 95.8% (active)
COc1ccc(C2CC(=O)C=C(NCC3CCCO3)C2)cc1 (stereo not given) | 9.3%
CCNC(=O)c1sccc1-n1cccc1 | 16.1%
CCCC(=O)Nc1cc(OCC)c(NC(=O)NC2CCCCC2)cc1OCC | 4.7%
Cc1ccc(-n2nc3c(c2NC(=O)c2ccc4c(c2)OCO4)CSC3)c(C)c1 | 1.1%
CCCN1C(=O)C(NS(=O)(=O)c2ccc(N)cc2)(C(F)(F)F)C(C(=O)OC)=C1C (stereo not given) | -3.4%
CCN(CC)c1ccc(/C=N/Nc2nc(C)cc(=O)[nH]2)cc1 | -21.5%
CC(=O)Nc1ccc(NC(=O)CN2CCCC(C)C2)c(Cl)c1 (stereo not given) | 18.3%
COC(=O)c1cc(C(=O)OC)cc(N2C(=O)CC(N3CCN(c4ccccc4)CC3)C2=O)c1 (stereo not given) | 49%
O=C(NCCN1CCOCC1)[C@H](Cc1ccccc1)N1C(=O)c2ccccc2C1=O | -32.6%
O=C(Nc1ccncc1)c1cc2ccccc2o1 | 86% (active)
COc1ccc(N2CCN(C(=O)CSc3nnc4ncccn34)CC2)cc1 | 18.5%
